Our source for the outcome and AC50 values is PubChem BioAssay (EPA / NIEHS).

Assay [1] is described as follows: ATG_PBREM_CIS: Attagene CIS-FACTORIAL HepG2 Assay for human Phenobarbital-responsive Enhancer Module (PBREM) (AID 2282955). As to conditions: HepG2 PBREM cis-reporter, Attagene multiplexed transcription; actives raise or lower the signal. In short, it runs like this: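 HepG2, transient MRTU transfection, 24 h dosing; RNA → oligo(dT) RT → PCR → 6-FAM extension → HpaI → CE. Bidirectional fit vs DMSO.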

The nature of assay [2]: ATG_PXRE_CIS: Attagene CIS-FACTORIAL HepG2 Assay for human Pregnane X Receptor Element (PXRE) (AID 2282957). As to conditions: HepG2 Attagene CIS-FACTORIAL PXRE reporter, mRNA; actives raise or lower the signal. In short, it runs like this: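 Cells: HepG2, transiently transfected reporter units under cis promoter control. Exposure: 24 h. Detection: reporter mRNA via RT-PCR/CE fluorescence; bidirectional fitting, DMSO-referenced.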

A short description of assay [3]: ATG_Sox_CIS: Attagene CIS-FACTORIAL HepG2 Assay for human SRY-box transcription factor (SOX) (AID 2282960). As to conditions: HepG2 Attagene cis-factorial SOX reporter, mRNA; actives raise or lower the signal. In short, it runs like this: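 Cells were transfected with reporter constructs under cis-regulatory promoters, then exposed to chemicals for 24 h. Reporter transcripts were quantified by fluorescence after RT-PCR and capillary electrophoresis; activity was fitted in both directions against DMSO.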

Assay [4] addresses Transcription factor Sp1 (Homo sapiens) (UniProt P08047). In words: ATG_Sp1_CIS: Attagene CIS-FACTORIAL HepG2 Assay for human Specificity Protein 1 (Sp1) (AID 2282961). The settings on record: HepG2 Sp1 cis-reporter transcription, actives raise or lower the signal. In short, it runs like this:
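Measures mRNA induction of an Sp1-linked reporter in HepG2 cells 24 h post-dosing. Multiplexed reporters read by RT-PCR and capillary electrophoresis; DMSO serves as negative control and baseline.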

A short description of assay [5]: ATG_SREBP_CIS: Attagene CIS-FACTORIAL HepG2 Assay for human Sterol Regulatory Element Binding (SREBP) (AID 2282962). The settings on record: HepG2 Attagene cis-factorial SREBP reporter, mRNA; actives raise or lower the signal. In short, it runs like this: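 Twenty-four hours after chemical dosing of transfected HepG2 cultures, reporter RNA was converted to cDNA, amplified, end-labelled with 6-FAM and resolved by capillary electrophoresis. Responses were fitted relative to DMSO.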

In assay [6] the target is Signal transducer and activator of transcription 3 (Homo sapiens) (UniProt P40763). The experiment in a line: ATG_STAT3_CIS: Attagene CIS-FACTORIAL HepG2 Assay for human Signal Transducer and Activator of Transcription 3 (STAT3) (AID 2282963). The settings on record: HepG2, Attagene cis-factorial STAT3 reporter transcription; actives raise or lower the signal. In outline: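 Values derive from bidirectional fits relative to DMSO of reporter mRNA levels, measured by RT-PCR with capillary electrophoresis, in HepG2 cells carrying transiently transfected cis-regulated reporter units and exposed 24 h.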
Chain of Signal transducer and activator of transcription 3 (Homo sapiens) (P40763 whole entry, looked up): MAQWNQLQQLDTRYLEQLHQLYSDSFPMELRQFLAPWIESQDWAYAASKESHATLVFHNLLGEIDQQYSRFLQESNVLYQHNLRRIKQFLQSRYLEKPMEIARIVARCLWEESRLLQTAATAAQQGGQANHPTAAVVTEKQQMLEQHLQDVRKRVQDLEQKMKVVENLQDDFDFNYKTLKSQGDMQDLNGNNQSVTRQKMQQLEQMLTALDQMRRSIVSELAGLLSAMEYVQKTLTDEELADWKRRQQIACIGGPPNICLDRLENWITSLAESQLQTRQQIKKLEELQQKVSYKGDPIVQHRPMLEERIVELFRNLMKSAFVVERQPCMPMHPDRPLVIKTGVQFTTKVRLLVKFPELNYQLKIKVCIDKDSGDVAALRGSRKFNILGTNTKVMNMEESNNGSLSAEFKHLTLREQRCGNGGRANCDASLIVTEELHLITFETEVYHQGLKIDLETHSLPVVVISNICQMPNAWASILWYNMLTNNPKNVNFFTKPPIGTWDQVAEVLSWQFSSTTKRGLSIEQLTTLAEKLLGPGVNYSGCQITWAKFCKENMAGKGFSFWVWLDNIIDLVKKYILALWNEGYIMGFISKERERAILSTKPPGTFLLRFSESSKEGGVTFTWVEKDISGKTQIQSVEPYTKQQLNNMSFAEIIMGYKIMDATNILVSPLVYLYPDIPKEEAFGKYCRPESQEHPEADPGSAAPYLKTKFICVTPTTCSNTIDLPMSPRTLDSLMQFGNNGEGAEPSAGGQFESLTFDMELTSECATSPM

A short description of assay [7]: ATG_TA_CIS: Attagene CIS-FACTORIAL HepG2 Assay for human TA Basal Promoter (AID 2282964). As to conditions: HepG2 Attagene CIS-factorial TA basal promoter reporter; actives raise or lower the signal. In outline:
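Background-control readout: TA basal promoter reporter mRNA, fitted in both directions relative to DMSO. Measured by RT-PCR and capillary electrophoresis 24 hours after treating HepG2 human liver cells transiently carrying multiplexed cis-regulated reporter constructs.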

Assay [8] can be described thus: ATG_TCF_b_cat_CIS: Attagene CIS-FACTORIAL HepG2 Assay for human T-Cell-Factor with beta-catenin (TCF/b-cat) (AID 2282965). As to conditions: HepG2 TCF/beta-catenin cis-reporter transcription, actives raise or lower the signal. In short, it runs like this: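 Cells of the HepG2 line carry transiently transfected reporter units whose promoters respond to endogenous factors. Twenty-four hours post-dosing, reporter mRNA induction is measured by fluorescent RT-PCR and capillary electrophoresis, with DMSO as baseline.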

Assay [9] is described as follows: ATG_TAL_CIS: Attagene CIS-FACTORIAL HepG2 Assay for human TAL Basal Promoter (AID 2282966).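 Also: background control endpoint measuring basal TAL promoter reporter mRNA not a specific factor.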 The settings on record: HepG2 Attagene cis-factorial TAL promoter reporter; actives raise or lower the signal. In short, it runs like this: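 RT-PCR plus capillary electrophoresis quantifies reporter mRNA induction in transiently transfected HepG2 cells after 24 h chemical treatment. DMSO serves as negative control and baseline for bidirectional fitting.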

The nature of assay [10]: ATG_TGFb_CIS: Attagene CIS-FACTORIAL HepG2 Assay for human Transforming Growth Factor (TGF) (AID 2282967). The settings on record: HepG2 Attagene CIS TGFb reporter, mRNA transcription; actives raise or lower the signal. In short, it runs like this:
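Endogenous TGFB1-linked transcription factor activity read as reporter mRNA via RT-PCR and capillary electrophoresis, 24 h after dosing transiently transfected HepG2 cells. Gain or loss of signal fitted relative to DMSO.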

For assay [11], the target named is X-box-binding protein 1 (Homo sapiens) (UniProt P17861). The experiment in a line: ATG_Xbp1_CIS: Attagene CIS-FACTORIAL HepG2 Assay for human X-box Binding Protein 1 (XBP1) (AID 2282972). As to conditions: HepG2 XBP1 cis-element reporter, Attagene multiplex; actives raise or lower the signal. In short, it runs like this: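 After a 24-hour chemical exposure of HepG2 cells carrying cis-regulated reporters, reporter mRNA levels are assessed. Quantification uses RT-PCR, 6-FAM labelling and capillary electrophoresis. Gain- or loss-of-signal is fitted against DMSO.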
Chain of X-box-binding protein 1 (Homo sapiens) (P17861 whole entry, looked up): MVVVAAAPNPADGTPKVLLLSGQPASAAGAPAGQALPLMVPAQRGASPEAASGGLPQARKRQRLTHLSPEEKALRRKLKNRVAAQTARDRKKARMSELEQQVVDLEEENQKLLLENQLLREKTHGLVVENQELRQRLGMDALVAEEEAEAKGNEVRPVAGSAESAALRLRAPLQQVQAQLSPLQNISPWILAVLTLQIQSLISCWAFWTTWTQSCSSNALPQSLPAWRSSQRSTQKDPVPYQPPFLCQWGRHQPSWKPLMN

Assay [12] can be described thus: ATG_M_19_TRANS: Attagene TRANS-FACTORIAL HepG2 Assay for M19 Transcription Factor (Internal Marker) (AID 2282974; active = hit-call score of the fitted dose curve at least 0.9, where 1 is the maximum). The settings on record: HepG2 Attagene TRANS-FACTORIAL M19 internal marker reporter. In short, it runs like this: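 After transfection of HepG2 with GAL4-UAS-driven reporter constructs, cells are dosed for 24 h. Total RNA is reverse-transcribed, reporter sequences PCR-amplified and labelled, then HpaI-digested and sized by capillary electrophoresis.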

Assay [13] can be described thus: ATG_RORE_CIS: Attagene CIS-FACTORIAL HepG2 Assay for human RAR-related Orphan Receptor Element (RORE) (AID 2282959). The settings on record: HepG2 Attagene cis-factorial RORE reporter, mRNA; actives raise or lower the signal. In outline:
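Multiplexed reporter assay measuring mRNA induction from a cis promoter element in transiently transfected HepG2 cells after 24 h treatment. Detection via RT-PCR and capillary electrophoresis fluorescence; DMSO serves as baseline.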

Assay [14] is described as follows: ATG_PPRE_CIS: Attagene CIS-FACTORIAL HepG2 Assay for human Peroxisome Proliferator-activated Response Element (PPRE) (AID 2282958). The settings on record: HepG2 PPRE cis-element reporter, Attagene transcription factor profiling; actives raise or lower the signal. In short, it runs like this:
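Transcript-level reporter induction in transfected HepG2 cells after 24 h chemical exposure, quantified by fluorescence from RT-PCR products separated by capillary electrophoresis.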

Assay [15] addresses Nuclear receptor subfamily 1 group I member 3 (Homo sapiens) (UniProt Q14994). The experiment in a line: ATG_CAR_TRANS: Attagene TRANS-FACTORIAL HepG2 Assay for human Constitutive Androstane Receptor (CAR) (AID 2282969; active = hit-call score of the fitted dose curve at least 0.9, where 1 is the maximum;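 also: activators raise reporter mRNA above DMSO so AC50 marks induction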). The settings on record: HepG2 Attagene TRANS-FACTORIAL CAR reporter. In short, it runs like this: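 HepG2 cells transiently transfected with GAL4-UAS reporter units; TRANS format reads activity of exogenous chimeric NR-Gal4 protein. After 24 h dosing, reporter mRNA quantified by RT-PCR, 6-FAM labelling and capillary electrophoresis; gain of signal fitted against DMSO.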

Assay [16] concerns the target Estrogen receptor (Homo sapiens) (UniProt P03372). The experiment in a line: ATG_ERa_TRANS: Attagene TRANS-FACTORIAL HepG2 Assay for human Estrogen Receptor alpha (ERa) (AID 2282970; active = hit-call score of the fitted dose curve at least 0.9, where 1 is the maximum). The settings on record: HepG2 Attagene TRANS ERa GAL4 reporter, mRNA. In outline: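 Cells: HepG2, transiently transfected. Construct: GAL4-UAS reporter units regulated by exogenous NR-Gal4 chimeras. Time: 24 h. Detection: reporter mRNA by RT-PCR, capillary electrophoresis, fluorescence. Baseline: DMSO, upward fitting.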

Assay [17] can be described thus: ATG_GAL4_TRANS: Attagene TRANS-FACTORIAL HepG2 Assay for GAL4 (Internal Marker) (AID 2282976; active = hit-call score of the fitted dose curve at least 0.9, where 1 is the maximum). The settings on record: HepG2 Attagene TRANS GAL4 internal marker reporter. In short, it runs like this:
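In transfected human HepG2 liver cells dosed 24 h, GAL4 reporter mRNA serves as a baseline marker. Detection by RT-PCR with fluorescent capillary electrophoresis, activity fitted upward relative to DMSO.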

Assay [18] addresses Paired box protein Pax-6 (Homo sapiens) (UniProt P26367). The experiment in a line: ATG_Pax6_CIS: Attagene CIS-FACTORIAL HepG2 Assay for human Paired Box 6 (PAX6) (AID 2282956). The settings on record: HepG2 CIS-FACTORIAL PAX6 reporter transcription, RNA readout; actives raise or lower the signal. In outline: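 After twenty-four hours of chemical exposure, transfected HepG2 cells are harvested for RNA. Cis-promoter reporter transcripts are amplified, fluorescently labelled and sized by capillary electrophoresis, with gain and loss of signal scored against DMSO.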

A short description of assay [19]: ATG_VDRE_CIS: Attagene CIS-FACTORIAL HepG2 Assay for human Vitamin D Receptor Element (VDRE) (AID 2282968). The settings on record: HepG2 VDRE cis-reporter transcription, actives raise or lower the signal. In outline:
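Cell-based multiplexed reporter format in human liver HepG2 cells, 24 h post-dose. Fluorescence from capillary electrophoresis of reporter cDNA gives the signal, with DMSO as negative control and baseline.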

Inconclusive results are not listed. Activity calls are given as the source filed them. The calls were made as follows, unless noted: active = hit-call score of the fitted dose curve at least 0.9, where 1 is the maximum; inactive = score below 0.9.

Chain of Transcription factor Sp1 (Homo sapiens) (P08047 whole entry, looked up): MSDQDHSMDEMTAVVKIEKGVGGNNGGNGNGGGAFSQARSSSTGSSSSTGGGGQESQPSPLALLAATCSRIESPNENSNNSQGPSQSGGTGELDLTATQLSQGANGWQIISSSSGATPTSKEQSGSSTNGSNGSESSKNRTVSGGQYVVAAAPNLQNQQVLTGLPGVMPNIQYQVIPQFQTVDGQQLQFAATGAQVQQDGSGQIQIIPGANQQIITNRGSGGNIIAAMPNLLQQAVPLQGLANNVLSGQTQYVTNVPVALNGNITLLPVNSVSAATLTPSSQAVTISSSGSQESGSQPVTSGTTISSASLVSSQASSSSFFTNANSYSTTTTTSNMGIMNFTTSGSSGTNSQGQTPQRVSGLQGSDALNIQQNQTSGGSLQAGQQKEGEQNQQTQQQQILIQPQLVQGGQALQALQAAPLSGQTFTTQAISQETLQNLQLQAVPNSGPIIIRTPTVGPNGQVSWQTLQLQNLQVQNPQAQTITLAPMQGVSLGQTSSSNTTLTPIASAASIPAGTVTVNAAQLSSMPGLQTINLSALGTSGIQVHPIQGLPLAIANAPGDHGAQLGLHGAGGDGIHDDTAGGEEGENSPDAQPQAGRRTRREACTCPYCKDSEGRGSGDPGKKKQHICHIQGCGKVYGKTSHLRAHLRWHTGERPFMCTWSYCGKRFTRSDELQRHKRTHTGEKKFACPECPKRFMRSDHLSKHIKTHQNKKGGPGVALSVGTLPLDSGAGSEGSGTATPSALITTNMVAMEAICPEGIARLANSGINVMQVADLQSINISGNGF
Chain of Estrogen receptor (Homo sapiens) (P03372 whole entry, looked up, the tested form may be a part): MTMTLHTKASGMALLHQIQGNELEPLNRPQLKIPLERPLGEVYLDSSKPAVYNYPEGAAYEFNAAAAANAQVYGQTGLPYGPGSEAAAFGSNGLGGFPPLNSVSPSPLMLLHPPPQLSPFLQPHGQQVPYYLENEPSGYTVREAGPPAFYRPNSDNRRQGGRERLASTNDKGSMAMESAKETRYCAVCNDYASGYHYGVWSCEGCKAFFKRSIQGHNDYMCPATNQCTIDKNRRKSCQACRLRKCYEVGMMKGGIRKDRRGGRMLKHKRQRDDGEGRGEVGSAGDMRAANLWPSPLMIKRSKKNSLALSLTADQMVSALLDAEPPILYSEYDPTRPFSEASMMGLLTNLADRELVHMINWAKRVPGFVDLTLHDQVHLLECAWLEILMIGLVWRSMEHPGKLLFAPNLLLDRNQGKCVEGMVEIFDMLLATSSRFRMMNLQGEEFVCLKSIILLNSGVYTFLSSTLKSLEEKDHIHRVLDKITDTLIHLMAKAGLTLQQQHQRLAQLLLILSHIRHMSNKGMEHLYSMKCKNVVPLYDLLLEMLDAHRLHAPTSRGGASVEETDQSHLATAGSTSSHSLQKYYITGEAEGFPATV
Chain of Paired box protein Pax-6 (Homo sapiens) (P26367 whole entry, looked up): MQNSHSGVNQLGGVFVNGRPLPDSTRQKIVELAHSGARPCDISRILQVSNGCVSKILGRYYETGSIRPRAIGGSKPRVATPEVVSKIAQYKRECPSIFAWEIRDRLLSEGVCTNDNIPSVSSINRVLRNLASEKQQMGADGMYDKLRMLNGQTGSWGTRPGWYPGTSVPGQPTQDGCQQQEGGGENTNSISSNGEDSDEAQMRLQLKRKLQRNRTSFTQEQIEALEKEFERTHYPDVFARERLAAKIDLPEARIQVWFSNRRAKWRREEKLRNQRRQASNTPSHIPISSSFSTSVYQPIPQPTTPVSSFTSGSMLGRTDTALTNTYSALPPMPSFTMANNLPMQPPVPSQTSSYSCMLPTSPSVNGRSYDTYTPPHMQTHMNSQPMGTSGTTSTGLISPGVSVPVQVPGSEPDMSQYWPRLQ
Chain of Nuclear receptor subfamily 1 group I member 3 (Homo sapiens) (Q14994 whole entry, looked up, the tested form may be a part): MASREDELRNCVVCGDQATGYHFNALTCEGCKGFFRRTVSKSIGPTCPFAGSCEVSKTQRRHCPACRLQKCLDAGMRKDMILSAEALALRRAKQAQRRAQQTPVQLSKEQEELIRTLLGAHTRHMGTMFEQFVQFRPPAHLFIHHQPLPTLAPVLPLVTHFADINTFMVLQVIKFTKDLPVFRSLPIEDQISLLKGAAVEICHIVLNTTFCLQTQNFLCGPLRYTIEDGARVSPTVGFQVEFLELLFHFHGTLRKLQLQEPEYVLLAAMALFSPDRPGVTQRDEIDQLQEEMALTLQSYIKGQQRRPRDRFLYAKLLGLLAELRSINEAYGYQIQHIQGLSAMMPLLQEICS

Turning to `C=C(C)[C@@H]1CC=C(C)CC1`, the outcome in assay [1], in assay [2], in assay [3], in [4], in assay [5] and in [6] was inactive. Also, the outcome in assay [7], in assay [8], in [9], in assay [10], in [11] and in assay [12] was inactive.

For `Cc1c(C(=O)c2c[nH]n(C)c2=O)ccc(S(C)(=O)=O)c1C1=NOCC1`, the outcome in assay [1], in assay [13], in assay [4], in assay [5], in assay [6] and in assay [7] was inactive. In addition, the molecule was classed as inactive in assay [8], in assay [9], in assay [10] and in [12]. In assay [2], the AC50 is 14.4 µM (active).

As to `O=C1CCCCCCCCCCC1`, the AC50 in [1] was 22.2 µM (active); in assay [2] it was 8.96 µM (active); in assay [16], 21.2 µM (active). Also, the call in [14], in assay [13], in [3], in assay [4], in [5] and in assay [6] was inactive. In addition, the molecule was called inactive in [8], in [9], in assay [10], in [15] and in assay [11].

In the case of `C=C1C[C@H]2[C@@H]3C=C(C)C4=CC(=O)CC[C@]4(C)[C@H]3CC[C@]2(C)[C@@]1(OC(C)=O)C(C)=O`, the AC50 in [1] was 113 µM (active); in assay [2] it was 3.44 µM (active); in assay [5], 63 µM (active); in assay [7] it was 50.8 µM (active); in assay [8], 18.9 µM (active); in assay [9] it was 52.8 µM (active). In addition, the AC50 in assay [11] was 88 µM (active). Further, the result in [3], in [4], in assay [6], in assay [10], in [12] and in assay [17] was inactive.

Consider `CCCCCCC=O`, for which the molecule was called inactive in assay [18], in [2], in [13], in [3], in assay [4] and in assay [5]. Also, the outcome in assay [6], in [7], in assay [8], in assay [9], in assay [10] and in assay [19] was inactive. The molecule was classed as inactive in [11] and in assay [12]. Moreover, the AC50 in assay [14] is 81.6 µM (active); in assay [16] it was 19 µM (active).
